Screens: PubChem, several laboratories
Hits are enriched below; roughly 3.7% of the tested compounds scored in any of these assays.
BoNT-F LC inh – inhibitors of Botulinum neurotoxin F light chain protease | Multiplex microsphere protease cleavage assay, flow cytometry | inhibition, % at 10 µM | 0.22% of 360,000 active | AID 588497; in the data active = inhibition above about 35%, passing the limit was not always enough; inconclusive = no clear call, values can overlap the other calls; note: plate controls were buffer without enzyme for full effect and enzyme alone for no effect
Anthrax LF inh2 – inhibitors of Bacillus anthracis lethal factor protease; multiplex microsphere protease cleavage assay, LF; 0.12% of 360,000 active; AID 588501; inhibition, % at 10 µM; in the data active = inhibition above about 30%; inconclusive = no clear call, values can overlap the other calls; note: plate controls were buffer without enzyme for full effect and enzyme alone for no effect
Target sequence (P15917 whole entry, looked up): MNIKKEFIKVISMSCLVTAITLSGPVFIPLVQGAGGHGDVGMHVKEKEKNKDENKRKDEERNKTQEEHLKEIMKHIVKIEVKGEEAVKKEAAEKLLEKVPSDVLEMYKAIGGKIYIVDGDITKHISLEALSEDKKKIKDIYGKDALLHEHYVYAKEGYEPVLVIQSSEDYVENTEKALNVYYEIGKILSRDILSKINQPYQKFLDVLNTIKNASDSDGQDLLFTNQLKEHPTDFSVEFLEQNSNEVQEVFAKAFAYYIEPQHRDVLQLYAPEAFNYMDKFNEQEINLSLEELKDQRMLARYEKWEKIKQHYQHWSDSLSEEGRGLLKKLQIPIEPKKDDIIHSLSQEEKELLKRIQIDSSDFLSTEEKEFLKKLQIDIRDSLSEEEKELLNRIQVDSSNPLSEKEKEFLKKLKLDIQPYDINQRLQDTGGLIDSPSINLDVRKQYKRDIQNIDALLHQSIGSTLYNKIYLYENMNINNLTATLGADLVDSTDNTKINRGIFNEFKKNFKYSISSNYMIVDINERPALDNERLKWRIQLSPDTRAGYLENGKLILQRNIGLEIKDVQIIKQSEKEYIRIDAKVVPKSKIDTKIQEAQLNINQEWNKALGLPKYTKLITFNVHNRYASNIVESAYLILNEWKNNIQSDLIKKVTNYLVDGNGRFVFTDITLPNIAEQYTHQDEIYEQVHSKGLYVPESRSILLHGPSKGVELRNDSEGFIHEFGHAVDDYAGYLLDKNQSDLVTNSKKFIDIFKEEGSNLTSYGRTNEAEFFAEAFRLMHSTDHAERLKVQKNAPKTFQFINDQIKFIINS
Autofluor counter – counter-screen for toxin protease inhibitors: compound fluorescence. compound autofluorescence counterscreen, microsphere flow cytometry; active compounds read high. fluorescence intensity (test concentration not listed). 3.1% of 360,000 active. AID 624483; in the data active = fluorescence intensity above about 16000; inconclusive = no clear call, values can overlap the other calls
BJeLR lethal – BJeLR cell viability loss | BJeLR (HRASV12) viability, CellTiter-Glo ATP luminescence, 48 h | inhibition, % (concentration not given with the values) | 0.17% of 300,000 active; in the data active = inhibition above about 50%; inconclusive = no clear call, values can overlap the other calls
Vc quorum ag – induces V. cholerae light production without autoinducers; V. cholerae BH1578 lux reporter, luminescence, 6 h; activation, % at 18.7 µM; 0.16% of 350,000 active; AID 588436; in the data active = activation mostly above about 9.7%, no sharp cut-off; inconclusive = no clear call, values can overlap the other calls; inactive = mostly below about 3.7%
BoNT A protease – inhibitors of Botulinum neurotoxin A light chain protease | 0.17% of 360,000 active | AID 588499 | inhibition, % at 10 µM | multiplex microsphere protease substrate cleavage, flow cytometry; in the data active = inhibition above about 30%; inconclusive = no clear call, values can overlap the other calls; note: plate controls were buffer without enzyme for full effect and enzyme alone for no effect
BoNTA LC inh 2 – inhibitors of botulinum neurotoxin A light chain protease. shares compounds with BoNT A protease. multiplex microsphere protease cleavage assay, flow cytometry. inhibition, % at 10 µM. 10% of 150 active; in the data active = inhibition above about 24%
LF protease CP2 – blocks anthrax lethal factor protease; 7% of 150 active; shares compounds with BoNT A protease; multiplex microsphere protease cleavage assay; inhibition, % at 10 µM
BoNT-F LC CP2 – BoNT/F light chain protease inhibition; multiplex microsphere protease cleavage assay, flow cytometry; 7% of 150 active; shares compounds with BoNT A protease; inhibition, % at 10 µM
An asterisk follows results filed as active; i = inactive; ? = inconclusive; / = not tested or not shown. Cut-off read from the data, not from the text of the source, unless noted: active = inhibition above about 25%; inactive = the rest.

SMILES	BoNT-F LC inh	Anthrax LF inh2	Autofluor counter	BJeLR lethal	Vc quorum ag	BoNT A protease	BoNTA LC inh 2	LF protease CP2	BoNT-F LC CP2
CCOc1ccc(C(=O)NCc2ccncc2)cc1OCC	-6	3	4503	3	i	1	/	/	/
COc1ccc(C(CNC(=O)c2ccc(C)c(S(=O)(=O)N3CCCCC3)c2)N2CCCC2)cc1 (configuration not stated)	86*	56*	9963	/	i	22	1	-1	5
CN(C)CCNC(=O)c1cccc2nc3c(ccc4ccccc43)nc12	14	42*	3507	/	i	44*	18	20	8
CCc1cccc2c(C(=O)COC(=O)c3ccccc3)c[nH]c12	-8	1	2332	12	i	1	8	14	25*
COc1cccc(C(=O)OCC(=O)c2c[nH]c3ccccc23)c1OC	7	3	2872	/	0	1	1	-1	-2
O=C(NCCOc1ccc(F)cc1)C1CCC(=O)N(Cc2ccc(Cl)cc2)C1 (configuration not stated)	0	-6	3471	/	i	0	/	/	/
O=C(COC(=O)c1cncc(Br)c1)NC12CC3CC(CC(C3)C1)C2	8	58*	4039	/	-1	72*	29*	30*	3
CCN(CC)S(=O)(=O)c1cccc(NC(=O)COC(=O)c2cncc(Br)c2)c1	10	39*	4126	/	i	23	16	18	14
CCOC(=O)C(=O)c1c(-c2ccc(C)cc2)nc2ccccn12	1	-9	3953	-7	0	0	/	/	/
CCOc1ccc(C(=O)N[C@H](C(=O)N2CCN(c3ncccn3)CC2)C(C)C)cc1	-2	0	3963	/	i	0	/	/	/
C[C@@H]1CN([C@@H](C)CO)C(=O)c2cc(C3=CCCCC3)cnc2O[C@H]1CN(C)C(=O)Nc1cccc(F)c1	-4	-4	4150	/	0	-1	/	/	/
O=C(OCC(=O)c1c[nH]c2ccccc12)c1cccc([N+](=O)[O-])c1	-12	39*	5658	/	-1	33*	14	14	0
S=C(Nc1ccc2nsnc2c1)NC1CCCCC1	-4	6	2378	4	0	20	/	/	/
CC(=NNc1nc2ccccc2o1)c1cc2ccccc2cn1	74*	59*	3176	/	i	51*	16	26*	54*
O=C(CC(c1ccccc1)c1cc(Br)ccc1O)N1CCCCC1 (configuration not stated)	1	-7	4300	2	0	-1	/	/	/
CCCCn1nnnc1C(c1ccccc1)N1CCCN(Cc2ccc(F)cc2)CC1 (configuration not stated)	6	-4	4585	/	/	1	/	/	/
CC(=Nc1ccc2c(c1)CCC2)c1c(O)n(C2CCCCC2)c(=O)[nH]c1=O	3	-4	15927	10	11	1	/	/	/
CC1(C(=O)Nc2ccc(Cl)c(C(F)(F)F)c2)Cc2c(-c3ccc(C(N)=O)cc3)ccnc2O1 (configuration not stated)	5	0	3747	/	-5	0	/	/	/
O=C(OCC(=O)c1c[nH]c2ccccc12)c1ccc(OC(F)F)cc1	-5	4	3716	/	-1	2	2	2	0
CN(C)c1ccc(/C=C2/C[N+](C)(C)C/C(=C/c3ccc(N(C)C)cc3)C2=O)cc1	-27	41*	7292	/	i	86*	48*	28*	-4
COc1ccc(C(=O)OCC(=O)c2c[nH]c3ccccc23)c(OC)c1	-5	-3	8458	/	-4	-4	3	-1	2
O=C(OCCNC(=O)c1cc2ccccc2oc1=O)c1cccnc1	6	5	9795	-6	0	-1	/	/	/
CN(CC(=O)NC1CCN(Cc2ccccc2)CC1)S(=O)(=O)c1ccc(Cl)cc1	74*	54*	4359	/	i	14	8	8	21
COc1ccc(NC(=O)c2cc(C3CCCCN3C(=O)c3ccc4c(c3)CCO4)on2)c(C)c1 (configuration not stated)	2	5	3517	/	i	-1	/	/	/
CCOc1ccc(NC(=O)CN(C)C(=O)c2ccc3c(c2)S(=O)(=O)N=C2CCCCCN23)cc1OCC	87*	110*	5175	/	1	94*	2	0	1
SMILES	BoNT-F LC inh	Anthrax LF inh2	Autofluor counter	BJeLR lethal	Vc quorum ag	BoNT A protease	BoNTA LC inh 2	LF protease CP2	BoNT-F LC CP2
Cn1c(SCCCC(=O)c2ccc(F)cc2)nnc1-c1ccncc1	2	1	3301	-10	i	0	/	/	/
CCCS(=O)(=O)NC(=O)C1(C)CCN(C(=O)c2ccc(C(=O)OC)cc2)C1 (configuration not stated)	6	-2	2976	/	i	0	/	/	/
Fc1ccc(-c2nc3ccc(Br)cn3c2Cc2ccsc2)cc1	-3	25	6185	/	/	32*	14	11	0
Nc1ccn([C@@H]2O[C@H](C(=O)N(CCC3=CCCCC3)CC3CC3)[C@@H](O)[C@H]2O)c(=O)n1	2	0	5435	/	/	0	/	/	/
CCc1cccc2c(C(=O)COC(=O)c3ccc(O)cc3)c[nH]c12	-18	-2	8987	-1	0	-1	8	15	37*
COc1ccc(C(CNC(=O)C(CCSC)NC(=O)c2ccccc2Cl)N2CCCC2)cc1 (configuration not stated)	43*	7	15232	/	i	-15	-5	1	14
Cn1cccc1/C=C1\SC(=Nc2cccc(O)c2)NC1=O	-12	2	5604	7	0	0	/	/	/
COc1ccc(CCN2CC(C(=O)N(C)Cc3ccccn3)CCC2=O)cc1 (configuration not stated)	-4	-1	3415	/	i	0	/	/	/
